Molecules are shown by their SMILES. Values without a mark were called inactive. Activity calls are given as the source filed them.

The assay in a line: S. cerevisiae RM11-1a growth modifiers, primary screen, strain RM11-1a, OD600, basal, 24 h (AID 1177).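 Note: cultures grown under basal conditions with no added stressor; test concentration not given here.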 The conditions noted are these: OD600, 24 h, higher = more signal, called active from +8 up or from −8 down.
In the case of `CC(=O)NCCCC[C@@H]1NC(=O)[C@@H]2C[C@H](C(=O)NCCCCCNC(=O)CS)[C@H](c3cccc(OCCO)c3)N2C1=O`, the z-score is -0.86. For `COc1ccccc1CN1C(=O)c2ccccc2[C@@]2(Cc3ccccc3N(CC(C)C)C2=O)[C@@H]1c1ccc(CO)cc1` the value was -1.04. For `CC(CO)N1C(=O)[C@@H]2C3C(=O)OCCC/C=C\[C@H]3OC23C=CCN(C(C)(C)C)C(=O)[C@@H]13` (stereo partly specified) the value was -0.0192; for `CC1(C)[C@@H]2CC(C(O)C3C=CC4C(=O)N(Cc5ccccc5)C(=O)C4N3n3cnnc3)=C[C@H]1C2` (stereo partly specified), 1.29. For `O=C1C[C@@](C(=O)NC2CC2)(c2ccc([N+](=O)[O-])cc2)[C@@H](c2ccc(CO)cc2I)N1C1CCCCC1` the value was -0.0222. `NC(=O)NCC#Cc1ccc2c(c1)[C@]1(C(=O)N2)[C@H](C(=O)Nc2nc3ccccc3s2)[C@H]2C(=O)O[C@H](c3ccccc3)[C@H](c3ccccc3)N2[C@@H]1c1ccccc1OCCO`: the z-score is 1.8.

For `O=C1c2ccccc2[C@](Cc2ccccc2I)(C(=O)NCC(F)(F)F)[C@H](c2ccc(CO)cc2)N1Cc1ccccc1Cl`, the z-score was -0.838.

Regarding `CCC[C@@H]1C[C@@]1(CCC)[C@@H](NS(=O)(=O)c1cccc2cccnc12)c1ccc(Cl)cc1`, the z-score is 1.24. To `CCCC[C@@H]1C[C@H]1[C@@H](NC(=O)c1ccco1)c1ccc(-c2ccccc2)cc1` belongs 0.505; to `Cc1ccc(S[C@]2(C(=O)NCCCN(C)C)CC(=O)N(Cc3cc(C(F)(F)F)cc(C(F)(F)F)c3)[C@@H]2c2ccc(CO)cc2)cc1`, -0.607. Turning to `C=C[C@@H](COC(=O)OC(C)(C)C)N(Cc1ccc(OC)cc1)S(=O)(=O)c1ccc(Br)cc1`, the z-score was 0.378. To `COCCOC(=O)N1C(=O)[C@@]2(c3cc(C#CCC(C(=O)OC)C(=O)OC)ccc31)[C@H](C(=O)N1CCN(c3ncccn3)CC1)[C@H]1C(=O)O[C@H](c3ccccc3)[C@H](c3ccccc3)N1[C@@H]2c1ccccc1OCCO` belongs 2.75. To `CN1C(=O)C2C=CC(C(O)c3ccccc3)N(N(c3ccccc3)c3ccccc3)C2C1=O` (stereo unspecified) belongs 0.579; to `COc1ccc([Si](C)(C)[C@H]2[C@H](CC(=O)N3Cc4ccccc4C[C@H]3CO)O[C@@]3(C(=O)N(Cc4cccc(N5CCC5=O)c4)c4ccccc43)[C@@H]2C)cc1`, 2.58; to `C=CCC(OC(C)=O)[C@@H]1[C@@H](N(Cc2ccc(-c3cccc(C(F)(F)F)c3)o2)C(=O)c2ccc(C)cc2)c2cc(OCCCO)ccc2N1C(=O)Cc1ccc2ccccc2c1` (stereo partly specified), 0.476. For `Oc1ccc2cc[n+](Cc3sc4ccccc4c3Cl)cc2c1` the value was 0.474; for `COC(=O)C(CC#Cc1ccc2c(c1)[C@]1(C(=O)N2)[C@H](c2ccc(OCCO)cc2)N2[C@H](c3ccccc3)[C@H](c3ccccc3)OC(=O)[C@H]2[C@@H]1C(=O)N1CCc2cc(OC)c(OC)cc2C1)C(=O)OC`, 2.97; for `COc1ccc(CCNC(=O)[C@@]2(Sc3ccc(C)cc3)CC(=O)N(C(C)C)[C@@H]2c2ccc(CO)cc2I)cc1`, -0.894. Consider `CN(C)CCCC[C@@H]1NC(=O)[C@@H]2C[C@H](C(=O)NCCCCCCN)[C@H](c3cccc(OCCO)c3)N2C1=O`, for which the z-score is -1.17. For `C=CCN1C(=O)[C@]2(O[C@H](CCn3cc([C@H](O)c4ccccc4)nn3)[C@@H]([Si](C)(C)c3ccc(OC)cc3)[C@@H]2C)c2ccccc21` the value was 0.507; for `COC(=O)C(CC#Cc1ccc2c(c1)[C@]1(C(=O)N2)[C@H](C(=O)Nc2nc3ccccc3s2)[C@H]2C(=O)O[C@H](c3ccccc3)[C@H](c3ccccc3)N2[C@@H]1c1ccc(O)cc1)C(=O)OC`, 0.698; for `COc1cc2c(cc1O)C(c1cccs1)N(C)CC2` (stereo unspecified), -0.225. For `C=CC[C@]1(C(=O)NCc2ccccc2)N=C(c2ccc(OCCCO)cc2)O[C@H]1c1ccccc1N=[N+]=[N-]` the value was 0.599.

For the compound `O=C(c1ccccc1)N1Cc2ccccc2C[C@@]2(COC(c3ccc(OCCCO)cc3)=N2)C1=O`, the z-score is 2.02. To `C=C[C@H](C)[C@@H](OC(=O)Nc1ccc(OC)cc1)c1ccc(O)c2ccccc12` belongs -21.8 (active). To `CCC(CC)C(O)C1C=CC2C(=O)NC(=O)C2N1Nc1ccc(Cl)cc1Cl` (stereo unspecified) belongs 1.27.

Source of the values: PubChem BioAssay.
